Source: PubChem BioAssay (National Center for Advancing Translational Sciences (NCATS))
CBFb RUNX1 block: qHTS Assay for Compounds Blocking the Interaction Between CBF-beta and RUNX1 for the Treatment of Acute Myeloid Leukemia | Runt-related transcription factor 1 (Homo sapiens) + Core-binding factor subunit beta … | AlphaScreen CBFb-His/RUNX1-biotin binding, biochemical | Potency, µM (titrated, usually from 59.8 µM), for inactives: top-dose activity, negative = inhibition, actives largely listed as inhibitors | 230,000 tested, under 10 active | AID 1477, 2009; further: % of control where 0% means no effect
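His-tagged CBF-beta and biotinylated RUNX1 (30 nM each) were premixed 20 min at room temperature, exposed to compound for 15 min, then given nickel-chelate and streptavidin AlphaScreen beads (50 ng each). After 90 min, AlphaScreen signal was read.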
Six1-Eya2 inh: qHTS Assay for Inhibitors of the Six1/Eya2 Interaction; AID 651725, 2012; AlphaScreen GST-Six1/His-Eya2 binding, biochemical; stronger effect = lower value; Homeobox protein SIX1 (Homo sapiens) + Protein phosphatase EYA2 (Homo sapiens), …; activity change, % (no concentration beside the values); 0.56% of 360,000 active; in the data active means activity change below about -65%; inconclusive means mostly about -30% to -63%; further: on the % scale 0 is the no-effect control and ±100 the full control effect
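AlphaScreen with GST-Six1 and His-Eya2 (5X mix: 250 nM and 500 nM), glutathione donor and nickel acceptor beads; buffer 50 mM Tris pH 8.0, 300 mM NaCl, 1 mM TCEP; 1 h at 37 C in the dark.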
RORg inh: qHTS for inhibitors of ROR gamma transcriptional activity; Potency, µM (series often up to 53.6 µM), for inactives: at the top dose activity change, negative = inhibition, actives largely listed as inhibitors; Nuclear receptor ROR-gamma (Mus musculus), P51450; 5.4% of 310,000 active; Drosophila S2 Gal4-RORgamma UAS-luciferase reporter, 20 h; AID 2551, 2010; further: potency means the concentration at half of the fitted maximal effect; on the % scale 0 is the no-effect control and ±100 the full control effect; nearly all actives have a fitted effect of over 60% in size
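Using a luciferase readout, inhibitors were identified by reduced reporter activity in Drosophila cells coexpressing a copper-inducible Gal4–ROR gamma fusion and UAS-driven Photinus luciferase, incubated 20 hr after 700 uM copper sulfate.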
CtBP-E1A blk: qHTS Assay for Inhibitors of the CtBP/E1A Interaction; AID 651724, 2012; AlphaScreen GST-E1A/His-CtBP binding, 1536-well; stronger effect = lower value; CtBP / adenovirus E1A interaction (AlphaScreen); activity change, % (no concentration beside the values); 0.49% of 340,000 active; in the data active means activity change below about -65%; inconclusive means mostly about -30% to -63%; further: on the % scale 0 is the no-effect control and ±100 the full control effect
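Steps: dispense buffer (Tris pH 8.0, NaCl 300 mM, TCEP 1 mM, BSA, Tween 20); add 5X protein mix (GST-E1A, His-CtBP, 125 nM each); pin 23 nL compound; 2 h at 37 °C, dark; add 5X beads (50 ug/mL); 1 h; read.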
MBNL1 CUG block: qHTS Assay for Inhibitors of MBNL1-poly(CUG) RNA binding | Muscleblind-like protein 1 (Homo sapiens), Q9NR56 | TR-FRET MBNL1-His/biotin-(CUG)12 binding, 665/545 ratio | Potency, µM (doses to about 57.5 µM), without a hit: at the highest dose activity change, negative = inhibition, most hits filed as inhibitors | 0.036% of 280,000 active; active means well fitted inhibition curve with a large enough effect in the signal ratio, with a control signal flat, not every such curve was filed as active; inconclusive means small, poorly fitted or top-dose-only effect, or effect the other way, or a change in a side signal; inactive means no such curve, though single readings can be large or run the other way; the % refers to the signal ratio; further: potency means the concentration at half of the fitted maximal effect; on the % scale 0 is the no-effect control and ±100 the full control effect
Target sequence (Q9NR56 whole entry, looked up): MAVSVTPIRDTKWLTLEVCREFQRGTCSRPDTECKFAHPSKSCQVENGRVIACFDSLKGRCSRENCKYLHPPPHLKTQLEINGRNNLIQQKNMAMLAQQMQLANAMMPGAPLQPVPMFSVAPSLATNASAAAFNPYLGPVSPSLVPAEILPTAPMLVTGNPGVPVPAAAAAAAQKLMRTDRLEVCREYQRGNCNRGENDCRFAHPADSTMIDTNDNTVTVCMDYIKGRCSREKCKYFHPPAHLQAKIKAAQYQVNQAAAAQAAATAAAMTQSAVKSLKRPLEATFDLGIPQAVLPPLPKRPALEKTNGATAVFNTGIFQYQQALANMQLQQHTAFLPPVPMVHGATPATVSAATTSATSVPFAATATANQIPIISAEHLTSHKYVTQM
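MBNL1-His + Biotin-(CUG)12, cpd titration 92 nM–58 uM; Tb anti-His Ab 0.055 ng/ul, SA-XL665 5 nM (final); 60 min RT; ratiometric 665/545 nm, Ex 340 nm; normalized to buffer and full-complex controls.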
VP16 counter: VP16 counterscreen qHTS for inhibitors of ROR gamma transcriptional activity; 3.5% of 310,000 active; AID 2546, 2010; Potency, µM (series often up to 53.6 µM), without a hit: at the top dose activity, negative = inhibition, most hits filed as inhibitors; Drosophila S2 Gal4-VP16 UAS-luciferase, luminescence, 20 h;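 further: Gal4-VP16 expression switched on by copper sulfate through the metallothionein promoter; potency means the concentration at half of the fitted maximal effect; on the % scale 0 is the no-effect control and ±100 the full control effect; nearly all actives have a fitted effect of over 50% in size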
The depositor's hits bear a star; u = inconclusive; x = not tested or not shown; [ ] = dose if it differs, or a comment. Hits are enriched below; roughly 5.5% of the tested compounds scored in any of these assays. Unless noted, the call rests on the fitted dose curve; in most records, active means well fitted curve in the direction sought with a large enough effect; inconclusive means small, poorly fitted or top-dose-only effect, or another doubt; inactive means no such curve, though single readings can be large; an effect the other way counts as inactive or inconclusive.

SMILES	CBFb RUNX1 block	Six1-Eya2 inh	RORg inh	CtBP-E1A blk	MBNL1 CUG block	VP16 counter
COc1ccc(C(=O)NCCNC(=O)c2cnccn2)cc1	x	2	1%	-4	-1%	8%
CN(CC(=O)Nc1ccc(Cl)c(C(F)(F)F)c1)C(=O)c1cc(=O)c2ccccc2o1	x	0	x	x	x	x
COCCCNC(=S)Nc1c(C)cc(C)cc1C	-1%	11	11µM*	9	-5%	u
COC(=O)c1ccc(-n2c(C)cc(/C=N/Nc3nc(C)cc(=O)[nH]3)c2C)cc1	-27%	-9	u	-6	-1%	-16%
CC(C)[C@H](NC(=O)OC(C)(C)C)C(=O)NCC1CCC(C(=O)N[C@@H](Cc2ccccc2)C(=O)O)CC1 (stereo partly specified)	x	12	-2%	-12	-15%	-7%
Cc1nc2ccccc2n1CC(O)Cn1c(C(F)(F)F)nc2ccccc21 (stereo unspecified)	3%	-6	29%	3	-10%	0%
CC(=O)N1c2ccc(S(=O)(=O)NCCc3ccc(S(N)(=O)=O)cc3)cc2CC1C (stereo unspecified)	x	-1	11%	x	-2%	5%
c1ccc(CSc2nnc(NC3CCCCC3)s2)cc1	x	2	x	0	x	x
CC(C)(C)C(=O)NC(=S)NNC(=O)C(c1ccccc1)c1ccccc1	-8%	-4	2.8µM*	-5	-1%	11µM*
COc1ccc(Br)cc1C(=O)Nc1cccc2ncccc12	4%	-2	-1%	x	11%	-4%
COc1cc(C(=O)NCCC(=O)N2CCC3(CC2)NCCc2[nH]cnc23)cc(OC)c1OC	x	-13	-18%	x	-1%	-7%
Cc1nn(-c2ccc3ccccc3c2)c(=O)c2ccccc12	8%	15	1%	x	7%	2%
Cc1ccc(-n2nc3c(=O)n(CCCC(=O)NCc4ccccc4Cl)nc(C)c3c2C)cc1	x	1	33%	x	2%	3%
CS(=O)(=O)N(CC(=O)N1CCN(Cc2ccc3c(c2)OCO3)CC1)Cc1ccc(Cl)cc1	3%	-4	-20%	-9	1%	10µM*
O=C(c1cc(-c2ccc(Cl)c(Cl)c2)on1)N1CCCCCC1	x	-11	-21%	-16	0%	5%
CCC1CCCCN1C(=O)COC(=O)c1cc(C)nc2ccccc12 (stereo unspecified)	x	0	x	2	x	x
CCC1(OC(=O)CN(C)C)C(=O)OCc2c1cc1n(c2=O)Cc2cc3c(N)cccc3nc2-1 (stereo unspecified)	x	-16	x	5	x	x
CCOC(=O)CSC1=C(C#N)C(c2ccc(OC)cc2)C2=C(CC(C)(C)CC2=O)N1 (stereo unspecified)	3%	-3	u	-2	u	20µM*
O=C(CCS(=O)(=O)c1ccc(F)cc1)Nc1nc(-c2ccccn2)cs1	x	-76*	10µM*	x	0%	-22%
COCOCCn1cc(CN2CCS(=O)(=O)N(Cc3ccc(-c4ccc(Cl)cc4)cc3)C(CC(C)C)C2=O)nn1 (stereo unspecified)	x	0	x	-2	x	x
CC(C)(C)c1cc(/C=N/O)cc(C(C)(C)C)c1O	2%	1	26%	0	4%[11.5 µM]	5%
Cn1c(SCC(=O)NNC(=S)Nc2ccccc2)nnc1-c1ccccc1	4%	-1	0.89µM*	2	2%	1.4µM*
Cc1cccc(/N=C2/NC(=O)C(Cc3ccccc3)S2)n1 (stereo unspecified)	-7%	0	-23%	-1	8%	-17%
COc1ccccc1-c1noc(CCCC(=O)NC2CCCC2)n1	x	-6	-6%	0	-1%	4%
O=C(CN1C(=O)c2ccccc2S1(=O)=O)c1ccccc1Cl	x	x	8.9µM*	x	-6%	u
SMILES	CBFb RUNX1 block	Six1-Eya2 inh	RORg inh	CtBP-E1A blk	MBNL1 CUG block	VP16 counter
CCCC(=O)NC(=S)Nc1cccc(NC(=O)c2ccccc2)c1	-3%	0	u	2	3%	3.5µM*
Cc1nc(Nc2nc3ccccc3o2)nc(C)c1C	-15%	-19	11µM*	-23	x	u
CCn1cnc2cc(NCc3ccc(C)cc3)ccc21	-6%	-17	u	1	5%	u
Cc1ccc(S(=O)(=O)N2CCC(C(=O)NCCC3=CCCCC3)CC2)c(C)c1	x	-5	x	-1	x	x
Nc1nn(S(=O)(=O)c2ccccc2)cc1-c1ccc([N+](=O)[O-])cc1	-4%	-20	u	0	u	35µM*
CSc1ccc(CN(C)C(=O)C2CCN(C(=O)Nc3ccccc3)CC2)cc1	x	-4	x	-2	x	x
O=C(NC(=S)Nc1ccc(N2CCCC2)cc1)c1ccccc1[N+](=O)[O-]	-19%	-3	4µM*	-1	x	5µM*
O=C(Nc1cccc2c1CCCC2)c1ccccc1Cl	x	8	1%	-1	-2%	-10%
COc1ccc(C(CCN2CCCC(C)C2)c2c(OC)cc(OC)c3c(-c4ccccc4)cc(=O)oc23)cc1 (stereo unspecified)	0%	-13	u	-10	16%	-24%
CCOC(=O)C1CCN(C(=S)Nc2ccc(Cl)cc2C)CC1	10%	-2	14µM*	7	-4%	u
CN(C)c1nc(N)nc(CSc2ncc(Cl)cc2Cl)n1	4%	-1	13µM*	0	-3%	-29%
N#C/C(=C\c1cccnc1)c1nc2c(s1)CCCC2	8%	6	-32%	-3	u	-1%
Cc1cccnc1NC(=S)NC(=O)/C=C/c1ccco1	u	15	2.8µM*	24	14%	7.9µM*
Cc1ccc(C(=O)NC2CCCc3ccccc32)cc1[N+](=O)[O-] (stereo unspecified)	x	-5	7%	11	17%	-23%
COc1cc(-c2oc3cc(O)cc(O)c3c(=O)c2O)ccc1O	-26%	x	3%	x	x	-13%
